# USP30 block = inhibitors of human USP30 deubiquitinase; Ubiquitin carboxyl-terminal hydrolase 30 (Homo sapiens), Q70CQ3; inhibition, % at 25 µM; AID 1645860, 2021; purified USP30, Ub-rhodamine cleavage fluorescence; hit rate 5.3% among 47,000
# Target sequence (Q70CQ3 whole entry, looked up): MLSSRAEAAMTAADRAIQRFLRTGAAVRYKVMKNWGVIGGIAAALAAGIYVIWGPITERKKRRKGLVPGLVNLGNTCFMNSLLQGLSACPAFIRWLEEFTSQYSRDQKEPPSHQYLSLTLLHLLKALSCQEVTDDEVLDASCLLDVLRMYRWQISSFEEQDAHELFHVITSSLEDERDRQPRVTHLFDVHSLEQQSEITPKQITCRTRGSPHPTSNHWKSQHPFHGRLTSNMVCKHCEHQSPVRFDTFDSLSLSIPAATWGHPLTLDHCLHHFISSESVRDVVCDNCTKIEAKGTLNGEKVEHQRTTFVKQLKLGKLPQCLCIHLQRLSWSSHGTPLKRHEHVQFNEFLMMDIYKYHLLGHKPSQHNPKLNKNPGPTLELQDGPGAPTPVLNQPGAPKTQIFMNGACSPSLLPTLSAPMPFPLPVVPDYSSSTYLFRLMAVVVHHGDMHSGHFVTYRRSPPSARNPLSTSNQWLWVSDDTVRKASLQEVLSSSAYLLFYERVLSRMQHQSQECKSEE
# USP17 inh = inhibitors of human USP17 deubiquitinase; purified USP17, Ub-rhodamine cleavage fluorescence, 3 h; inhibition, % at 50 µM; Ubiquitin carboxyl-terminal hydrolase 17-like protein 5 (Homo sapiens), A8MUK1; hit rate 6.5% among 47,000
# USP8 inh = inhibitors of human USP8 deubiquitinase; hit rate 4.2% among 47,000; Ubiquitin carboxyl-terminal hydrolase 8 (Homo sapiens), P40818; AID 1645853, 2021; purified USP8, Ub-rhodamine cleavage fluorescence, 30 min; inhibition, % at 20 µM
# Numbers without * were called inactive; i = inactive; . = not tested or not shown. This is a sample that favours compounds with a hit; in the whole collection about 12% have one here. Rule as the data show it: active = inhibition above about 30%; inactive = the rest.
SMILES,USP30 block,USP17 inh,USP8 inh
Cc1cnc(-c2cc(CC3CCN(Cc4cccnc4)C3)ncn2)[nH]1 (stereo unspecified),-5,-14,-44
Cc1cc2nccc(C3CCN(C(=O)COc4cccnc4)CC3)n2n1,-270,8,49*
Cc1ccc(Cl)cc1NC(=O)Cn1c(=O)n(CCC(=O)NC2CCCC2)c(=O)c2ccccc21,41*,23,22
CC1=C(c2ccc(F)cc2)S(=O)(=O)N=C1Nc1cc(C)cc(C)c1,19,9,3
CN1C(=O)Cc2cc(S(=O)(=O)N3CCC(c4ccncc4)CC3)ccc21,22,39*,16
CN1C(=O)C(C)(C)c2cc(S(=O)(=O)N3CCCC(C(=O)N4CCc5ccccc5C4)C3)ccc21 (stereo unspecified),13,4,8
CCOc1cc(N2CCOCC2)c(OCC)cc1NC(=O)c1cc(-c2ccncc2)nc2ccccc12,-9,66*,70*
CC(O)(C(=O)NCCc1nc(-c2ccncc2)n[nH]1)c1ccccc1 (stereo unspecified),26,16,5
Cn1c(CCN2CCOCC2)nc2cc(NC(=O)C3CCCCC3)ccc21,26,11,22
CCC(C)n1c(-c2ccccc2)nc2nc3ccccc3nc21 (stereo unspecified),2,0,-11
O=S(=O)(c1cccnc1)N1C[C@H]2CC(OCc3ccccc3)C[C@H]2C1 (stereo partly specified),8,2,-7
Cc1ccc(-n2nnc3c(=O)n(CC(=O)Nc4cc(C)on4)cnc32)cc1,-6,32*,14
CN(C)c1ccc(C(=O)OCC(=O)c2ccc3c(c2)OCCO3)cc1,-3,3,16
O=C(COC(=O)C1(c2ccccc2F)CCCC1)Nc1ccc2c(c1)OCCO2,29,18,12
O=C1COC2(CCN(C(=O)N3CCCC3)CC2)CN1Cc1ccccc1,34*,-24,-205
CN1C(=O)COc2ccc(NC(=O)c3cc(-c4ccccc4)on3)cc21,27,74*,-1
COc1ccc(-c2nc(-c3nnn(Cc4cccc(F)c4)c3C)no2)c(OC)c1,32*,-5,3
COc1ccc(-c2cn3c(-c4ccccc4)c(-c4ccccc4)nc3n2-c2ccccc2)cc1,37*,48*,80*
Cc1oc(-c2[nH]ncc2C(=O)N(C)C)cc1S(=O)(=O)N1CCN(c2ccccn2)CC1,13,5,6
COc1ccc(-c2cc(C(F)F)n3ncc(C(=O)N(Cc4ccccc4)Cc4ccccc4)c3n2)cc1,1,-5,6
CCn1nnc2c(N3CCN(c4ccc(F)cc4)CC3)ncnc21,.,-6,-2
O=C(CN1CCOCC1)Nc1nc(-c2ccc3c(c2)CCN3C(=O)C2CC2)cs1,-7,0,-11
COc1cccc(CN2CCC3(CC2)OC(C(=O)N2CCCCC2)Cn2ccnc23)c1 (stereo unspecified),0,-22,-124
CSc1ccc(C(O)c2ncc(-c3cccc4ccccc34)[nH]2)cc1 (stereo unspecified),-6,0,25
Cc1ccc(C(=O)N2CCc3cc(-c4csc(NC(=O)Cn5nnc6ccccc65)n4)ccc32)cc1,8,43*,57*
SMILES,USP30 block,USP17 inh,USP8 inh
COc1cccc(/C=C/C(=O)NCc2nnc3c(C(F)(F)F)cc(Cl)cn23)c1,-42,-14,-4
COc1cc(-c2ccccc2)c(O)c(O)c1-c1ccccc1,91*,99*,73*
CN1CCn2c(-c3cccnc3)cnc2C12CCN(C(=O)c1ccccc1)CC2,4,2,-28
Cc1noc(C)c1S(=O)(=O)N1CCc2nc(-c3ccc(Cl)cc3)ncc2C1,-24,-23,-12
NS(=O)(=O)c1ccc(CCNc2ccn3nc(-c4ccccc4)cc3n2)cc1,23,31*,-29
Cc1cc(F)ccc1NC(=O)Cn1c(C)cc(C)c1-c1nc(C2CC2)no1,-7,48*,0
CN1CCn2c(nnc2C2CCCN2C(=O)c2cc(C3CCCCC3)no2)C1 (stereo unspecified),5,1,4
COc1ccc(NC(=O)Cc2c(C)nc3c(-c4ccc(F)cc4)c(C)nn3c2C)cc1,24,8,14
O=C(NC1CCCC1)C(c1ccc(N2CCOCC2)cc1)N(C(=O)c1ccco1)c1cccc(C(F)(F)F)c1 (stereo unspecified),4,5,5
Cc1ccc2[nH]c3c(=O)n(Cc4cccnc4)cnc3c2c1,17,34*,-3
Cc1ccccc1NC(=O)CN1CCN(c2ccccn2)CC1,7,0,4
Cc1nn(Cc2ccccc2)c2sc(C(=O)N3CCN(Cc4ccncc4)CC3)cc12,-12,-5,-3
CN(C)c1ccc(C(=O)N2CCC3(CC2)N=C(c2ccc(Cl)cc2)C(=O)N3)cc1,-39,-19,-3
COc1ccc(S(=O)(=O)N2CCN3Cc4ccccc4N(C)CC3C2)cc1 (stereo unspecified),i,-190,-265
CCOC(=O)c1cc2c(ccn2C)n1CC(=O)N1CCN(c2ccccc2)CC1,-149,-37,-12
CCN(CCCNS(=O)(=O)c1ccc2c(c1)CCN2C(C)=O)c1ccccc1,0,1,-5
Cc1cc(=O)n(CC(=O)Nc2ccccc2F)c(N2CCCCC2)n1,-12,2,-10
O=C1N(Cc2ccc(F)cc2)CCN1c1ccc2c(c1)OCO2,20,11,12
Cc1nccc(-c2sc(C3CCN(C(=O)C4CCC4)CC3)nc2C)n1,0,2,3
CC1(C)Oc2ccccc2[C@H]2OCC3(CCN(C(=O)c4ccc5ncccc5c4)CC3)C[C@@H]21,i,-181,-134
Cc1ccc(NC(=O)Cc2nc(C)c(C(=O)NC3CC3)s2)cc1F,-31,14,-11
CC(NC(=O)C1(c2ccc(Cl)cc2)CCCC1)c1nc(-c2ccncc2)n[nH]1 (stereo unspecified),8,.,-2
O=C(CN(c1ccccc1)S(=O)(=O)c1ccccc1)Oc1cc(Cl)ccc1Cl,34*,21,30*
O=C1C[C@@H](O)[C@H](O)[C@@]23O[C@@]12C1(Oc2cccc4cccc(c24)O1)[C@@H]1O[C@@H]1[C@@H]3O,4,81*,-11
COc1ccc(CNC(=O)Nc2cccc3ccccc23)cc1,38*,92*,97*
SMILES,USP30 block,USP17 inh,USP8 inh
O=C(CCc1nnc2n(Cc3ccccc3)c(=O)c3ccccc3n12)NCc1ccccn1,18,6,7
CC(C)n1c(=O)[nH]c2c(C(=O)N3CCCCC3)snc2c1=O,38*,19,29
O=C(NCc1cccnc1)c1cn(-c2cccc(Cl)c2)nn1,29,24,-3
CCS(=O)(=O)c1ccccc1C(=O)Nc1ccc2sc(C)nc2c1,5,5,16
Cc1ccc(-c2ncc(C(=O)Nc3ccc(F)cc3)c(-c3ccncc3)n2)cc1,-226,-58,48*
COc1ccnc2c1c(=O)n(CC(=O)NCC1CCCO1)c(=O)n2C (stereo unspecified),-14,6,9
CO/C=C/C(=O)c1cc2cnc3c(=N)cc(NC(C)=O)c([nH]1)c23,-26,54*,42*
